Source: the supplement of paper PMC8728848
Many of the other results were omitted from the sample, so the strongest signals are more common in it than they were.

Experiments:
Experiment in all cases: glycan array binding signal (z-score within array); higher = stronger binding
[1] = target: Kdn(a2-3)Gal(b1-4)GlcNAc; settings: glycan notation: IUPAC condensed, linker removed
How it was run: (§1)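 Columns mapping to the same glycan were averaged after glycan names were converted to IUPAC-condensed notation. The data come from 3228 arrays in the Consortium for Functional Glycomics database, limited to those with an available protein sequence. Binding is reported as a within-array Z-score averaged across arrays of one protein sequence and across linkers.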

[2] = target: Kdn(a2-6)Gal(b1-4)GlcNAc; settings: glycan notation: IUPAC condensed, linker removed
How it was run: as §1

[3] = target: Neu5Ac(a2-3)Gal(b1-3)GalNAc; settings: glycan notation: IUPAC condensed, linker removed
How it was run: as §1

[4] = target: Neu5Ac(a2-3)Gal(b1-3)GlcNAc(b1-2)Man(a1-3)[Neu5Ac(a2-3)Gal(b1-3)GlcNAc(b1-2)Man(a1-6)]Man(b1-4)GlcNAc(b1-4)GlcNAc; settings: glycan notation: IUPAC condensed, linker removed
How it was run: as §1

[5] = target: Neu5Ac(a2-3)Gal(b1-4)GlcNAc(b1-3)Gal(b1-4)GlcNAc(b1-3)Gal(b1-4)GlcNAc(b1-2)Man(a1-3)[Neu5Ac(a2-3)Gal(b1-4)GlcNAc(b1-3)Gal(b1-4)GlcNAc(b1-3)Gal(b1-4)GlcNAc(b1-2)Man(a1-6)]GalNAc; settings: glycan notation: IUPAC condensed, linker removed
How it was run: as §1

[6] = target: Neu5Ac(a2-3)Gal(b1-4)GlcNAc(b1-3)[Neu5Ac(a2-3)Gal(b1-4)GlcNAc(b1-6)]GalNAc; settings: glycan notation: IUPAC condensed, linker removed
How it was run: as §1

[7] = target: Neu5Ac(a2-6)Gal(b1-4)GlcNAc(b1-3)Gal(b1-4)GlcNAc(b1-6)[Gal(b1-3)]GalNAc; settings: glycan notation: IUPAC condensed, linker removed
How it was run: as §1

[8] = target: Neu5Ac(a2-6)Gal(b1-4)GlcNAc(b1-3)[Neu5Ac(a2-6)Gal(b1-4)GlcNAc(b1-6)]GalNAc; settings: glycan notation: IUPAC condensed, linker removed
How it was run: as §1

[9] = target: Neu5Ac9Ac(a2-3)Gal(b1-4)GlcNAc; settings: glycan notation: IUPAC condensed, linker removed
How it was run: as §1

[10] = target: Neu5Gc(a2-3)Gal(b1-3)GlcNAc; settings: glycan notation: IUPAC condensed, linker removed
How it was run: as §1

[11] = target: Fuc(a1-2)Gal; settings: glycan notation: IUPAC condensed, linker removed; mutation: R201A
How it was run: as §1

[12] = target: Fuc(a1-2)Gal(b1-3)GalNAc(b1-3)Gal(a1-4)Gal(b1-4)Glc; settings: glycan notation: IUPAC condensed, linker removed; mutation: R201A
How it was run: as §1

[13] = target: Fuc(a1-2)Gal(b1-3)GalNAc(b1-4)[Neu5Ac(a2-3)]Gal(b1-4)Glc; settings: glycan notation: IUPAC condensed, linker removed; mutation: R201A
How it was run: as §1

[14] = target: Fuc(a1-2)Gal(b1-4)Glc; settings: glycan notation: IUPAC condensed, linker removed; mutation: R201A
How it was run: as §1

[15] = target: Fuc(a1-2)[Gal(a1-3)]Gal(b1-3)GlcNAc; settings: glycan notation: IUPAC condensed, linker removed; mutation: R201A
How it was run: as §1

[16] = target: Fuc(a1-2)[Gal(a1-3)]Gal(b1-4)GlcNAc(b1-2)Man(a1-3)[Fuc(a1-2)[Gal(a1-3)]Gal(b1-4)GlcNAc(b1-2)Man(a1-6)]Man(b1-4)GlcNAc(b1-4)GlcNAc; settings: glycan notation: IUPAC condensed, linker removed; mutation: R201A
How it was run: as §1

[17] = target: Fuc(a1-2)[Gal(a1-3)]Gal(b1-4)GlcNAc(b1-3)[Fuc(a1-2)[Gal(a1-3)]Gal(b1-4)GlcNAc(b1-6)]GalNAc; settings: glycan notation: IUPAC condensed, linker removed; mutation: R201A
How it was run: as §1

[18] = target: Fuc(a1-2)[Gal(a1-3)]Gal(b1-4)GlcNAc(b1-6)GalNAc; settings: glycan notation: IUPAC condensed, linker removed; mutation: R201A
How it was run: as §1

[19] = target: Fuc(a1-2)[GalNAc(a1-3)]Gal(b1-4)GlcNAc(b1-2)Man(a1-3)[Fuc(a1-2)[GalNAc(a1-3)]Gal(b1-4)GlcNAc(b1-2)Man(a1-6)]Man(b1-4)GlcNAc(b1-4)[Fuc(a1-6)]GlcNAc; settings: glycan notation: IUPAC condensed, linker removed; mutation: R201A
How it was run: as §1

[20] = target: Fuc(a1-2)[GalNAc(a1-3)]Gal(b1-4)GlcNAc(b1-3)Gal(b1-4)GlcNAc(b1-3)Gal(b1-4)GlcNAc; settings: glycan notation: IUPAC condensed, linker removed; mutation: R201A
How it was run: as §1

[21] = target: Fuc(a1-3)[Gal(b1-4)]GlcNAc(b1-2)Man(a1-3)[Fuc(a1-3)[Gal(b1-4)]GlcNAc(b1-2)Man(a1-6)]Man(b1-4)GlcNAc(b1-4)[Fuc(a1-6)]GlcNAc; settings: glycan notation: IUPAC condensed, linker removed; mutation: R201A
How it was run: as §1

[22] = target: Fuc(a1-3)[Gal3S(b1-4)]GlcNAc; settings: glycan notation: IUPAC condensed, linker removed; mutation: R201A
How it was run: as §1

[23] = target: Fuc(a1-4)GlcNAc; settings: glycan notation: IUPAC condensed, linker removed; mutation: R201A
How it was run: as §1

[24] = target: Gal(a1-3)Gal(b1-4)GlcNAc; settings: glycan notation: IUPAC condensed, linker removed; mutation: R201A
How it was run: as §1

[25] = target: Gal(a1-3)Gal(b1-4)[Fuc(a1-3)]GlcNAc(b1-2)Man(a1-3)[Gal(a1-3)Gal(b1-4)[Fuc(a1-3)]GlcNAc(b1-2)Man(a1-6)]Man(b1-4)GlcNAc(b1-4)GlcNAc; settings: glycan notation: IUPAC condensed, linker removed; mutation: R201A
How it was run: as §1

[26] = target: Gal(a1-4)Gal(b1-4)GlcNAc(b1-3)Gal(b1-4)Glc; settings: glycan notation: IUPAC condensed, linker removed; mutation: R201A
How it was run: as §1

[27] = target: Gal(b1-3)GlcNAc(b1-2)Man(a1-3)[Gal(b1-3)GlcNAc(b1-2)Man(a1-6)]Man(b1-4)GlcNAc(b1-4)[Fuc(a1-6)]GlcNAc; settings: glycan notation: IUPAC condensed, linker removed; mutation: R201A
How it was run: as §1

[28] = target: Gal(b1-3)GlcNAc(b1-2)Man(a1-3)[GlcNAc(b1-4)][Gal(b1-3)GlcNAc(b1-2)Man(a1-6)]Man(b1-4)GlcNAc(b1-4)GlcNAc; settings: glycan notation: IUPAC condensed, linker removed; mutation: R201A
How it was run: as §1

[29] = target: Gal(b1-4)GlcNAc(b1-3)Gal(b1-3)GalNAc; settings: glycan notation: IUPAC condensed, linker removed; mutation: R201A
How it was run: as §1

[30] = target: Gal(b1-4)GlcNAc(b1-3)Gal(b1-4)Glc; settings: glycan notation: IUPAC condensed, linker removed; mutation: R201A
How it was run: as §1

[31] = target: Gal(b1-4)GlcNAc(b1-3)Gal(b1-4)GlcNAc(b1-3)Gal(b1-4)GlcNAc(b1-3)Gal(b1-4)GlcNAc(b1-3)Gal(b1-4)GlcNAc(b1-2)Man(a1-3)[Gal(b1-4)GlcNAc(b1-3)Gal(b1-4)GlcNAc(b1-3)Gal(b1-4)GlcNAc(b1-3)Gal(b1-4)GlcNAc(b1-3)Gal(b1-4)GlcNAc(b1-2)Man(a1-6)]Man(b1-4)GlcNAc(b1-4)GlcNAc; settings: glycan notation: IUPAC condensed, linker removed; mutation: R201A
How it was run: as §1

[32] = target: Gal(b1-4)GlcNAc(b1-3)Gal(b1-4)GlcNAc(b1-3)Gal(b1-4)GlcNAc(b1-3)Gal(b1-4)GlcNAc(b1-3)Gal(b1-4)GlcNAc(b1-3)Gal(b1-4)GlcNAc(b1-2)Man(a1-3)[Gal(b1-4)GlcNAc(b1-3)Gal(b1-4)GlcNAc(b1-3)Gal(b1-4)GlcNAc(b1-3)Gal(b1-4)GlcNAc(b1-3)Gal(b1-4)GlcNAc(b1-3)Gal(b1-4)GlcNAc(b1-2)Man(a1-6)]Man(b1-4)GlcNAc(b1-4)GlcNAc; settings: glycan notation: IUPAC condensed, linker removed; mutation: R201A
How it was run: as §1

[33] = target: Gal3S6S(b1-4)GlcNAc6S; settings: glycan notation: IUPAC condensed, linker removed; mutation: R201A
How it was run: as §1

[34] = target: Gal6P(b1-4)GlcNAc; settings: glycan notation: IUPAC condensed, linker removed; mutation: R201A
How it was run: as §1

[35] = target: GalNAc(a1-3)Gal; settings: glycan notation: IUPAC condensed, linker removed; mutation: R201A
How it was run: as §1

[36] = target: GalNAc(b1-3)Gal(a1-4)Gal(b1-4)GlcNAc; settings: glycan notation: IUPAC condensed, linker removed; mutation: R201A
How it was run: as §1

[37] = target: GalNAc3S(b1-4)GlcNAc; settings: glycan notation: IUPAC condensed, linker removed; mutation: R201A
How it was run: as §1

[38] = target: Glc(a1-6)Glc(a1-6)Glc(a1-6)Glc; settings: glycan notation: IUPAC condensed, linker removed; mutation: R201A
How it was run: as §1

[39] = target: Glc(b1-4)Glc; settings: glycan notation: IUPAC condensed, linker removed; mutation: R201A
How it was run: as §1

[40] = target: GlcA(b1-3)GlcNAc; settings: glycan notation: IUPAC condensed, linker removed; mutation: R201A
How it was run: as §1

B1: HPL (Tachypleus tridentatus) (protein)
chain: MEDDCTCVTDRSLEGKLMKHPSTPAVYQILDGCRRLVPNPPTYNNIYKNWECIQSNILEKLLCKCDSLSNGAELIKGSGDTVYLLSNGVKRPIADPETFNGFCFDWNKIKTYSDIVINSLSTGPIIIIKHHHHHH
glycan array binding signal (z-score) [1]: -0.185 | glycan array binding signal (z-score) [2]: -0.279 | glycan array binding signal (z-score) [3]: -0.291 | glycan array binding signal (z-score) [4]: 2.02 | glycan array binding signal (z-score) [5]: 1.54 | glycan array binding signal (z-score) [6]: -0.093 | glycan array binding signal (z-score) [7]: -0.132 | glycan array binding signal (z-score) [8]: 0.127 | glycan array binding signal (z-score) [9]: -0.231 | glycan array binding signal (z-score) [10]: -0.215

B2: OS9 (Arabidopsis thaliana) (protein)
chain: MRGSHHHHHHGMASMTGGQQMGRDLYDDDDKSRLQIFPAHLVGTFSRNNREPKYKIEFLPEDSPFHPGDNLESMVMLDKHGNRFLCYLPKEEKATSGWTSSQQNISTVMMETQQLVKLKTPDELLQPLSEKCLFRQEGWWSYEFCHQKYVRQLHVEDENKIVQEFFLGTFDPEATAAFNQTVSDASTDASQRYHSHVYTNGTTCDLTGSPAEVEVRFVCAETRAMVTSITELSTCKYALTVQCPTLCKHPLFQLEKPVSHTIHCNAIPVEEDATRNKEEQAVDESPKMIADS
glycan array binding signal (z-score) [11]: 0.581 | glycan array binding signal (z-score) [12]: -0.131 | glycan array binding signal (z-score) [13]: -0.246 | glycan array binding signal (z-score) [14]: -0.732 | glycan array binding signal (z-score) [15]: -0.124 | glycan array binding signal (z-score) [16]: -0.237 | glycan array binding signal (z-score) [17]: 1.25 | glycan array binding signal (z-score) [18]: -0.223 | glycan array binding signal (z-score) [19]: -0.739 | glycan array binding signal (z-score) [20]: 2.49 | glycan array binding signal (z-score) [21]: 3.48 | glycan array binding signal (z-score) [22]: 0.043 | glycan array binding signal (z-score) [23]: 2.18 | glycan array binding signal (z-score) [24]: -0.929 | glycan array binding signal (z-score) [25]: 0.205 | glycan array binding signal (z-score) [26]: -0.456 | glycan array binding signal (z-score) [27]: -0.307 | glycan array binding signal (z-score) [28]: -0.686 | glycan array binding signal (z-score) [29]: -0.513 | glycan array binding signal (z-score) [30]: -0.35 | glycan array binding signal (z-score) [31]: -0.257 | glycan array binding signal (z-score) [32]: 0.133 | glycan array binding signal (z-score) [33]: 3.98 | glycan array binding signal (z-score) [34]: -0.208 | glycan array binding signal (z-score) [35]: 1.39 | glycan array binding signal (z-score) [36]: 2.17 | glycan array binding signal (z-score) [37]: 2.29 | glycan array binding signal (z-score) [38]: -1.12 | glycan array binding signal (z-score) [39]: 2.1 | glycan array binding signal (z-score) [40]: 1.54
